Here are results for 40 molecules from PubChem BioAssay (Tox21).

Values without a mark were called inactive. Active and inactive are the calls of the source. Calls follow the shape of the dose curve; as a rule, active = well fitted curve in the direction sought with a large enough effect in the repeat runs; inconclusive = weak or mixed curves; inactive = flat fitted curve, though single readings scatter.
% is scaled to controls: 0 for no effect and ±100 for the full control effect.

The nature of the experiment: qHTS assay to test for compound auto fluorescence at 460 nm (blue) in HEK293 cell free culture (AID 720681). To be noted: cell-free medium, autofluorescence 405/460 nm (blue); series mostly up to 91.3 µM. The text has this:
U.S. Tox21 Program National Center for Advancing Translational Sciences [NCATS] NIH Chemical Genomics Center [NCGC] U.S. Environmental Protection Agency [EPA] National Institutes of Environmental Health Sciences [NIEHS] National Toxicology Program [NTP] U.S. Food and Drug Administration [FDA] Tox21 Assay Overview: Compound auto fluorescence often interferes with screening of the compound library against various biological targets and signaling pathways. Some of these compounds may have fluorophoric properties. Such properties may interfere with the assay outputs resulting in false positives and/or negatives. To decrease such complications and ensure the compound activities are relevant in terms of biological response, the Tox21 10K compound library was screened for auto fluorescence. From the fluorophores used as reporter signals in our screening assays, the auto fluorescence equivalencies of compounds against three fluorophores have been evaluated: Triamterene, Fluorescein and Rose Bengal sodium for blue, green and red fluorescence, respectively. The fluorescence intensities were measured using Excitation/Emission wavelengths at 405/460nm, 485/535nm and 540/590nm for blue, green and red labels, respectively. This assay includes the blue fluorescence data.
Tox21 Assay Protocol Summary: 5 uL of culture medium (DMEM containing 10% FBS) per well was dispensed into black wall/clear bottom 1536-well plates using a Multidrop Combi Dispenser (ThermoFisher Scientific, Waltham, MA). After 23 nL compound or DMSO vehicle was transferred into assay plate by a pintool work station (Kalypsys, San Diego, CA), fluorescence intensities in the assay plates were measured by an Envision (PerkinElmer, Shelton, CT) plate reader using three labels for measuring blue, green and red fluorescence at […] 460, 535 and 590nm respectively.
On the technique in general: Quantitative high-throughput screening tests each substance at several concentrations.
Consider `C=CCCC=C`, for which the molecule was called inactive.
For `CC(C)=CCCC(C)CCOC=O` (stereo not given), the result was inactive.
Consider `COC(=O)N[C@H](C(=O)N[C@@H](Cc1ccccc1)[C@@H](O)CN(Cc1ccc(-c2ccccn2)cc1)NC(=O)[C@@H](NC(=O)OC)C(C)(C)C)C(C)(C)C`, for which the molecule was classed as inactive.
On the same count and under the same terms, for `C1CSCCS1` the value was “inactive”.
On to `O=C(Cl)c1cccc([N+](=O)[O-])c1`, for which the outcome was inactive.
With `CC1=C(O)C(=O)OC1C` (stereo not given), the molecule was classed as inactive.
`CN1CCN(C2=Nc3ccccc3Oc3ccc(Cl)cc32)CC1`: the fluorescence, % of fluorescent control was 0.0139% [at 18.6 µM].
For `CC(=O)N[C@@H](CC(C)C)C(=O)O`, the call was inactive.
On to `NC(=O)Cc1cccc(C(=O)c2ccccc2)c1N`, for which the outcome was inactive.
On to `CNCCC(Oc1ccccc1OC)c1ccccc1` (stereo not given), for which the call was inactive.
For `CCCCOc1cc(C(=O)NCCN(CC)CC)c2ccccc2n1`, the fluorescence, % of fluorescent control is 0.0819% [at 18.6 µM].
Turning to `O=[N+]([O-])c1nccn1CO[C@@H](CO)[C@H](O)CO`, the call was inactive.
Regarding `CN(CCCN1c2ccccc2CCc2ccccc21)CC(=O)c1ccc(Cl)cc1`, the call was inactive.
For `CC1(C)O[C@@H]2C[C@H]3[C@@H]4CCC5=CC(=O)CC[C@]5(C)[C@@]4(F)[C@@H](O)C[C@]3(C)[C@]2(C(=O)CCl)O1`, the fluorescence, % of fluorescent control was -0.106% [at 18.6 µM].
For the molecule `COc1ccc(S(=O)(=O)Nc2nnc(CC(C)C)s2)cc1`, the outcome was inactive.
`CCCCCCCOC(=O)CCC`: the result was inactive.
Same read-out and setting: for `CCOc1ccccc1N` the value was “inactive”; for `Cc1ccccc1C(=O)Nc1ccc(C(=O)N2CCCC(O)c3cc(Cl)ccc32)c(C)c1` (stereo not given), “inactive”.
With `O=C1CCC(C2CCCCC2)CC1`, the result was inactive.
With `OCC(CBr)(CBr)CBr`, the call was inactive.
Consider `OCc1ccccc1O`, for which the molecule was called inactive.
In the case of `CC(=O)Oc1cc(C(C)C)c(OCCN(C)C)cc1C`, the fluorescence, % of fluorescent control was -0.142% [at 18.6 µM].
With `CN1[C@@H]2CC[C@H]1CC(OC(=O)c1c[nH]c3ccccc13)C2` (stereo not given in full), the molecule was classed as inactive.
Take `CCOC(=O)C(Br)c1ccccc1` (stereo not given): the outcome was inactive.
For the molecule `CCC(=O)O[C@]1(C(=O)SCF)[C@H](C)C[C@H]2[C@@H]3C[C@H](F)C4=CC(=O)C=C[C@]4(C)[C@@]3(F)[C@@H](O)C[C@@]21C`, the fluorescence, % of fluorescent control was 0.0707% [at 18.6 µM].
`CCCOCCC`: the molecule was classed as inactive.
Take `Cc1ccsc1C(=CCCN1CCC[C@@H](C(=O)O)C1)c1sccc1C`: the outcome was inactive.
In the case of `O=C(O)[C@@H](O)[C@H](O)[C@H](O)[C@@H](O)C(=O)O`, the call was inactive.
In the case of `CC(=O)OC(C)OC(C)=O`, the molecule was called inactive.
With `NC/C=C/C(=O)O`, the result was inactive.
Regarding `Cc1cccc(C)c1NC(=O)CN1CCCCCC1`, the molecule was called inactive.
Take `CN1CCN(c2c(F)cc3c(=O)c(C(=O)O)cn(CCF)c3c2F)CC1`: the molecule was classed as inactive.
With `Nc1cccc(S(=O)(=O)O)c1`, the molecule was called inactive.
As to `OCCN1CCN(CCO)CC1`, the molecule was called inactive.
For `CCOc1ccc(OCC)c(Cl)c1`, the outcome was inactive.
In the case of `N#Cc1ccc(C(c2ccc(C#N)cc2)n2cncn2)cc1`, the molecule was classed as inactive.
For the molecule `Nc1ccc(Oc2ccc(N)c(N)c2)cc1`, the molecule was called inactive.
Turning to `CCCNC(C)(C)COC(=O)c1ccccc1`, the molecule was classed as inactive.
In the case of `CN1CCN(c2c(F)cc3c(=O)c(C(=O)O)cn4c3c2SCC4)CC1`, the molecule was called inactive.
In the case of `CCCC1CCC(=O)O1` (stereo not given), the result was inactive.
